# An excerpt weighted towards active compounds, which were near 7.7% of everything screened.
# HCMV antiviral: qHTS Assay for inhibitors of the human cytomegalovirus (HCMV); 4.5% of 410,000 active; HFF cells, HCMV-luciferase reporter, 72 h; hits give low values; activity change, negative = inhibition, % at 57.5 µM; in the data active = activity change below about -60%; inconclusive = no clear call, values can overlap the other calls; inactive = above about -39%
#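 Luciferase read-out from HCMV-luciferase-infected HFFs (MOI 1 PFU/cell) 72 h post infection at 37C; compounds added after 16 h cell attachment; activity normalized between buffer-only basal and Salinomycin (10uM) inhibitor controls.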
# Sm TGR block: qHTS Assay for the Inhibitors of Schistosoma Mansoni Peroxiredoxins; 3% of 360,000 active; purified TGR, DTNB reduction, TNB absorbance 405 nm; AID 485364, 2010; Schistosoma mansoni thioredoxin glutathione reductase (TGR), Q962Y6; Potency, µM (titrated, usually from 114 µM), without a hit: at the top dose activity change, negative = inhibition, actives largely listed as inhibitors; note: potency is the fitted concentration of half-maximal effect; nearly all actives have a fitted effect of over 60% in size
#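 First, TGR (20 nM dispensed) and NADPH were mixed with compound. Second, a 15 min room-temperature incubation followed. Third, further NADPH and then DTNB were added to start the reaction. Finally, TNB absorbance was monitored kinetically.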
# FMDV antiviral: High Throughput Screening for Foot and Mouth Disease Virus Antivirals | 1.2% of 410,000 active | Potency, µM (highest dose often 57.9 µM), without a hit: at the highest dose activity change, negative = inhibition, usual class: inhibitors | AID 1159524, 2015 | FMDV antiviral cell-based qHTS; calls by dose curve; tested in HEK293T cells; note: read-out not given here; potency is the fitted concentration of half-maximal effect; nearly all actives have a fitted effect of over 45% in size
# TbPYK inhibitor: qHTS of Trypanosoma Brucei Inhibitors; TbPYK enzyme, Kinase-Glo Plus ATP luminescence, 45 min; Potency, µM (series often up to 76.8 µM), inactives show at the highest dose activity, negative = inhibition, most hits filed as inhibitors; 0.12% of 410,000 active; AID 624173, 2012; pyruvate kinase (Trypanosoma brucei), Q57TT1; note: potency is the fitted concentration of half-maximal effect; nearly all actives have a fitted effect of over 50% in size
#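 Screened from lowest to highest concentration, compounds were pinned into TbPYK/substrate mixtures, and ADP (130 uM final) was added. Plates sat at room temperature for 45 min prior to Kinase-Glo Plus detection by luminescence.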
# RE007 growth inh: qHTS Assay for Inhibitors of the HIV-1 protein Vpr; S. pombe RE007 Vpr strain, BacTiter-Glo ATP luminescence, 24 h; Potency, µM (highest dose often 92.2 µM), without a hit: top-dose activity change, negative = less growth, actives largely listed as inhibitors; 0.21% of 360,000 active; active = well fitted falling curve with a large enough effect; inconclusive = small, poorly fitted or top-dose-only effect; inactive = no such curve, though single readings can be large or run the other way; note: potency is the fitted concentration of half-maximal effect; nearly all actives have a fitted effect of over 50% in size
#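 Fission yeast strain RE007, carrying one chromosomally integrated HIV-1 vpr copy, was seeded at OD 0.01 in PMG+AL medium with 23 nL pinned compound. After 24 h at 30 °C and 99% humidity, viability was read by BacTiter-Glo luminescence.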
# FBPA Giardia inh: qHTS Assay for Inhibitors of Fructose-1,6-bisphosphate Aldolase from Giardia Lamblia; A8B2U2; purified Giardia FBPA; Potency, µM (series often up to 59.6 µM), without a hit: top-dose activity, negative = inhibition, actives largely listed as inhibitors; 0.71% of 290,000 active; AID 2451, 2010; note: potency is the fitted concentration of half-maximal effect; nearly all actives have a fitted effect of over 55% in size
# Target sequence (A8B2U2 whole entry, looked up): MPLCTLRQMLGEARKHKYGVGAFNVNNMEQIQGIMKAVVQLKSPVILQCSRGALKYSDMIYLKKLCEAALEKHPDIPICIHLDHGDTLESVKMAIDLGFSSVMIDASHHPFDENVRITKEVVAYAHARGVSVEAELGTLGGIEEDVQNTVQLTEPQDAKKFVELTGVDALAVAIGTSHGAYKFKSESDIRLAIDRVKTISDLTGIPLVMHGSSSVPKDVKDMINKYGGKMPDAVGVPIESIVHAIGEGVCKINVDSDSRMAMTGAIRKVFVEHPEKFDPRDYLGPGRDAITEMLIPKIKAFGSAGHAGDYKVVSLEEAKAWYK
#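 Giardia FBPA (40 nM reagent) was preincubated 10 min at RT with compound (up to 57.5 uM final), then substrate plus GAPDH/TPI/NAD/arsenate coupling system with diaphorase/resazurin was added; resorufin fluorescence (525/598 nm) was read after 20 min.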
# Starred values were filed as active, the others as inactive; ? = inconclusive; . = no result given; [ ] = dose if it differs, or a comment. Unless noted, calls come from the whole dose curve; as a rule, active = well fitted curve in the direction sought with a large enough effect; inconclusive = small, poorly fitted or top-dose-only effect, or another doubt; inactive = no such curve, though single readings can be large; an effect the other way counts as inactive or inconclusive. % is set by controls: 0 for no effect and ±100 for the full control effect.
SMILES,HCMV antiviral,Sm TGR block,FMDV antiviral,TbPYK inhibitor,RE007 growth inh,FBPA Giardia inh
CC(=O)N1CC[C@H]2CC(=O)CC[C@@]21C,.,.,.,.,.,2.0%[136 µM]
CCN(CC(=O)NCc1ccc(Cl)cc1)C(=O)/C=C/c1ccco1,90.2,25.1µM*,-9.4%,2.3%,3.7%,-1.9%
Cc1sc2ncnc(N3CCN(Cc4ccccc4)CC3)c2c1-c1ccccc1,-21.0,-7.1%,28.2µM*,-19.0%,4.4%,2.1%
O=C(CCCN1C(=O)c2cccc3cccc(c23)C1=O)N1CCN(c2ncccn2)CC1,-66.2*,.,-8.2%,1.3%,17.6%,1.8%
CN(C)c1ccc(/C=C(\Cl)c2nc3ccccc3s2)cc1,.,3.1%,10µM*,-18.9%,0.0%,-6.5%
COc1ccccc1NC(=S)N(Cc1ccc(C)cc1)Cc1cccnc1,33.9,1.0%,0.7%,4.7%,-24.0%,-9.4%
COCc1cc(CN2CCCC2)c(O)c2ncccc12,-95.2*,?,.,2.8%,-6.7%,?
CCN(CC)C(C)CN1c2ccccc2Sc2ccccc21 (stereo not given),.,.,28.2µM*,.,.,-7.9%
Cc1oc2ncn(CC(C)C)c(=O)c2c1C(=O)N(CCN(C)C)Cc1ccccc1,4.0,1.7%,-14.4%,0.7%,.,.
CCOC(=O)C(N)CSC1CC(=O)N(c2ccc(C(=O)OC)cc2)C1=O (stereo not given),0.8,?,-8.5%,-8.2%,-2.2%,3.6%
CCOC(=O)c1ccc(N=C2SC(C(=O)NC)CC(=O)N2Cc2ccc(F)cc2)cc1 (stereo not given),-36.0,-0.1%,-9.4%,3.3%,-17.8%,3.1%
S=C(Nc1ccccc1)Nc1ccccc1Br,-32.0,44.7µM*,38.3%,6.2%,3.4%,-1.5%
O=C(Nc1nnc(C2CC2)s1)C1COc2ccccc2O1 (stereo not given),39.9,?,20.4%,-2.1%,-20.7%,4.0%
CCOc1ccc(NCc2cccn2-c2nnc(N3CCC(C(=O)NCc4cccc(OC)c4)CC3)s2)cc1,-84.3*,9.8%,?,-2.1%,.,.
O=C(CCN1C(=O)/C(=C\c2cccs2)SC1=S)Nc1ccccn1,-36.8,0.2%,-7.1%,-0.6%,-8.5%,-0.4%
COc1cc(=O)n2c(c1C(=O)NCc1nccs1)CCN(Cc1ccccc1F)CC2,.,.,-7.7%,.,.,.
Cc1ccc(/C=N/NC(=O)c2c(-c3ccccc3)noc2C)o1,?,8.4%,-13.2%,2.1%,15.7%,-26.7%
CCc1ccccc1NC(=O)N1CCC(CN2CCc3ccccc3C2)CC1,-1.3,-5.6%,-6.7%,4.8%,.,.
O=C(NC(=S)Nc1ccccc1Cl)c1csnn1,-32.4,22.4µM*,.,3.6%,-8.9%,-11.3%
CCOc1ccc(NC(=O)Cn2c(=O)n(CCCCC(=O)NCc3ccc4c(c3)OCO4)c(=O)c3ccccc32)cc1,-76.4*,-0.7%,?,-4.9%,.,.
O=C(COC(=O)/C=C/c1ccccc1)NC1CCCC1,-3.9,.,27.5%,6.1%,-7.8%,.
CCCCNc1nc2c(c(=O)n(C)c(=O)n2C)n1CCC,4.1,-3.3%,-20.0%,1.3%,-9.1%,6.6%
O=C(Nc1ccc2nc(-c3ccco3)[nH]c2c1)c1ccco1,-15.5,-34.9%,26.0%,4.9%,-11.0%,-9.8%
NS(=O)(=O)c1ccc(CCNC(=S)NC2CCCCC2)cc1,-35.5,9.1%,-21.1%,1.0%,-0.5%,1.8%

# Compound activity from PubChem.
